PubChem BioAssay (EPA / NIEHS)
Several values for one entry are separate records, joined by “and”; a condition that tells them apart may be missing. Equal values may be shown once. Inconclusive results are not listed. Where a structure was tested more than once in an assay, its records may differ in their call. Activity calls are given as the source filed them. Rule for the calls: active = hit-call score of the fitted dose curve at least 0.9, where 1 is the maximum; inconclusive = response in the unintended direction; inactive = score below 0.9.

Tests used:
[1] = target: Glucocorticoid receptor (Homo sapiens) (UniProt P04150); assay: NVS_NR_hGR: NovaScreen (NVS) Nuclear Receptor Binding Assay for human Glucocorticoid Receptor (GR) (AID 2283363);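 for AC50: activity is loss of specific radioligand binding signal relative to DMSO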
Summary of the method: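 Competitive displacement of a labelled ligand was measured on cell-free receptor preparations after 16 h exposure. Initial testing used 25 uM in duplicate with plate controls; confirmed actives went into concentration series.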

[2] = target: Peroxisome proliferator-activated receptor gamma (Homo sapiens) (UniProt P37231); assay: NVS_NR_hPPARg: NovaScreen (NVS) Nuclear Receptor Binding Assay for human Peroxisome Proliferator-activated Receptor gamma (PPARg) (AID 2283370)
Summary of the method: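 Chemicals were tested first in duplicate at 25 uM, then in concentration series if active. Binding to cell-free PPARg protein was measured by fluorescence polarization after 2 h, with loss of signal scored against DMSO.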

[3] = tested on: guinea pig Dopamine Transporter (DAT), gene 100714898; assay: NVS_TR_gDAT: NovaScreen (NVS) Transporter Assay for guinea pig Dopamine Transporter (DAT) (AID 2283369);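 note: active compounds lower bound radioligand signal relative to DMSO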
Summary of the method: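 Scintillation counts of filter-retained radioligand report binding to guinea pig striatal membranes after 2 h. Activity scored as signal loss relative to DMSO, first at 25 uM in duplicate, then in concentration series to 50 uM.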

[4] = target: human Dopamine Transporter (DAT), SLC6A3 (gene 6531) (UniProt Q01959); assay: NVS_TR_hDAT: NovaScreen (NVS) Transporter Assay for human Dopamine Transporter (DAT) (AID 2283374);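 note: activity means loss of bound radioligand signal relative to DMSO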
Summary of the method: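 Test chemicals were first screened in duplicate at 25 uM, with actives retested as concentration series. Displacement of a specific radioligand from cell-free human dopamine transporter was measured after 1 h by filtration and scintillation counting.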

[5] = target: rat Androgen Receptor (AR), Ar (gene 24208) (UniProt P15207); assay: NVS_NR_rAR: NovaScreen (NVS) Nuclear Receptor Binding Assay for rat Androgen Receptor (AR) (AID 2283366)
Summary of the method: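 Cell-free radioligand binding on extracts of prostate from testosterone-pretreated rats, read by filter-based scintillation counting 18 h after dosing. Loss of bound signal fitted positively versus DMSO; primary screen in duplicate at 25 uM, actives followed up in concentration series.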

[6] = target: human Adenosine Transporter (Adot), SLC29A1 (gene 2030) (UniProt Q99808); assay: NVS_TR_hAdoT: NovaScreen (NVS) Transporter Assay for human Adenosine Transporter (Adot) (AID 2283368)
Summary of the method: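 U937-derived membranes, cell-free radioligand binding, filter scintillation 1 h after dosing. 25 uM duplicate screen; hits (e.g. 30% inhibition) run in concentration-response up to 50 uM; loss of signal versus DMSO.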

[7] = target: human Serotonin Transporter (SERT), SLC6A4 (gene 6532) (UniProt P31645); assay: NVS_TR_hSERT: NovaScreen (NVS) Transporter Assay for human Serotonin Transporter (SERT) (AID 2283372)
Summary of the method: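 Radioligand binding to native SERT in human platelet membranes, read by filter-based scintillation counting 1 h after dosing. Primary screen in duplicate at 25 uM; actives followed up in concentration series; loss of signal versus DMSO baseline.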

[8] = target: human Thyroid Receptor Alpha (TRa), THRA (gene 7067) (UniProt P10827); assay: NVS_NR_hTRa_Antagonist: NovaScreen (NVS) Nuclear Receptor Binding Assay for human Thyroid Receptor Alpha Antagonism (TRa) (AID 2283362);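 note: activity is loss of signal relative to DMSO baseline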
Summary of the method: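 Extracted protein, cell-free; 1 h incubation after dosing; AlphaLISA chemiluminescence binding readout. DMSO = baseline/neg ctrl; signal loss = activity. Primary: duplicate, 25 uM; secondary: conc. series on actives.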

[9] = target: Nuclear receptor subfamily 1 group I member 2 (Homo sapiens) (UniProt O75469); assay: NVS_NR_hPXR: NovaScreen (NVS) Nuclear Receptor Binding Assay for human Pregnane X Receptor (PXR) (AID 2283365);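 note: a drop in FRET signal versus DMSO baseline means the compound binds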
Summary of the method: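 Human PXR protein, cell-free; compound added, incubated 2 h, TR-FRET read. Signal decrease vs DMSO = binding. Screened 25 uM duplicate, actives re-run as dilution series.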

[10] = tested on: rat Norepinephrine Transporter (NET), gene 83511; assay: NVS_TR_rNET: NovaScreen (NVS) Transporter Assay for rat Norepinephrine Transporter (NET) (AID 2283373)
Summary of the method: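 Rat forebrain membranes; radioligand binding measured by filter-based scintillation counting 1 hour after dosing. Loss of specific binding versus DMSO baseline scored; primary screen in duplicate at 25 uM, actives followed up in concentration series.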

Sequence of human Adenosine Transporter (Adot), SLC29A1 (gene 2030) (Q99808 whole entry, looked up): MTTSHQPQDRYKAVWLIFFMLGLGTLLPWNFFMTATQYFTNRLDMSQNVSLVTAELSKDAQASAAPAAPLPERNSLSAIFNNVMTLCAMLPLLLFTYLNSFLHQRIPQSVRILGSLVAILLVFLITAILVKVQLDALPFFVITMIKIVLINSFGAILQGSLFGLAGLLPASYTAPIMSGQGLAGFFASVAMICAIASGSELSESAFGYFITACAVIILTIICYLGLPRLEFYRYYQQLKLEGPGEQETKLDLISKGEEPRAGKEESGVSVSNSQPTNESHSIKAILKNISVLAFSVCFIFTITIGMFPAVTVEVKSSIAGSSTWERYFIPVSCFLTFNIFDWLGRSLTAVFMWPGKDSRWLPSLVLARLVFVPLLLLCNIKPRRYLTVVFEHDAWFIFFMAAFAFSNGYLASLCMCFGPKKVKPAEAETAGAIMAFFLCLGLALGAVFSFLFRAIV
Sequence of rat Androgen Receptor (AR), Ar (gene 24208) (P15207 whole entry, looked up): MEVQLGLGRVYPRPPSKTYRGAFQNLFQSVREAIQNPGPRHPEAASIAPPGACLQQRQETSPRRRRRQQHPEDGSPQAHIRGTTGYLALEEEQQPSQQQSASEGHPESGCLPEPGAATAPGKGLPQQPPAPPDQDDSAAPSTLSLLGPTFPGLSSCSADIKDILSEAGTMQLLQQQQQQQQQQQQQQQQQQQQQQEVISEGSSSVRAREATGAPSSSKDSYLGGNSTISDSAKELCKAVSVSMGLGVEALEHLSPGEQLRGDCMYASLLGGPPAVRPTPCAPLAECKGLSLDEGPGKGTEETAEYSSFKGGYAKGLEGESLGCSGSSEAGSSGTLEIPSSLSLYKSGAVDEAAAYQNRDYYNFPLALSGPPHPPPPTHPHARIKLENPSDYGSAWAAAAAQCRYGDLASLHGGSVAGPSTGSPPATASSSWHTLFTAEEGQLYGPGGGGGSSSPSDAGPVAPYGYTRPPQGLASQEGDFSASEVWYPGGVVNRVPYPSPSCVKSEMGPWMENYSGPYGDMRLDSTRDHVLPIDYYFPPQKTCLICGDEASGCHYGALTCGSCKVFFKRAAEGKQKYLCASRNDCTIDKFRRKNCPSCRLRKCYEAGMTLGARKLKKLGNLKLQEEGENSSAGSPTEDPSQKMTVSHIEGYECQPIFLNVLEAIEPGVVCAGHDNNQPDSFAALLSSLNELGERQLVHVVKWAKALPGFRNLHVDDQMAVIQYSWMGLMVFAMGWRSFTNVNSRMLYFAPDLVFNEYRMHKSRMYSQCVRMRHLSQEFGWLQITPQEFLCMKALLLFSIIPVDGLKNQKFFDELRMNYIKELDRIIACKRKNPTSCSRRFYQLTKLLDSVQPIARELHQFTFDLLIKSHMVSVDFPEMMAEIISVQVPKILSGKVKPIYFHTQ
Sequence of human Dopamine Transporter (DAT), SLC6A3 (gene 6531) (Q01959 whole entry, looked up): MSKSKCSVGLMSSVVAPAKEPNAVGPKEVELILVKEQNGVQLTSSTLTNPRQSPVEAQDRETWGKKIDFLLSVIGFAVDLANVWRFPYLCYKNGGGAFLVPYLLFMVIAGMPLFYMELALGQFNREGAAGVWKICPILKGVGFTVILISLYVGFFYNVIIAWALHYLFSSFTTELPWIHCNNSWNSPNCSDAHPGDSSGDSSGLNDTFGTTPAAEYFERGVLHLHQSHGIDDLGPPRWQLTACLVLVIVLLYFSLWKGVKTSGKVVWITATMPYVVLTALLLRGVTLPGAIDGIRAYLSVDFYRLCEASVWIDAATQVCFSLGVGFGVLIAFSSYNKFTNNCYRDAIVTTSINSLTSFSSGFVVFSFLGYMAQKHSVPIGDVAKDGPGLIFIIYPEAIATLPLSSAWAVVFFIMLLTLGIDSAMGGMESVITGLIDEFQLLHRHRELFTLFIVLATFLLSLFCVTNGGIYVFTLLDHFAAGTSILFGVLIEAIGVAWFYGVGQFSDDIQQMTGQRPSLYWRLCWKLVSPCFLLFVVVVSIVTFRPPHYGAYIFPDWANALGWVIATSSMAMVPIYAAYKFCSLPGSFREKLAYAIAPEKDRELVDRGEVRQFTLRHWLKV
Sequence of human Serotonin Transporter (SERT), SLC6A4 (gene 6532) (P31645 whole entry, looked up): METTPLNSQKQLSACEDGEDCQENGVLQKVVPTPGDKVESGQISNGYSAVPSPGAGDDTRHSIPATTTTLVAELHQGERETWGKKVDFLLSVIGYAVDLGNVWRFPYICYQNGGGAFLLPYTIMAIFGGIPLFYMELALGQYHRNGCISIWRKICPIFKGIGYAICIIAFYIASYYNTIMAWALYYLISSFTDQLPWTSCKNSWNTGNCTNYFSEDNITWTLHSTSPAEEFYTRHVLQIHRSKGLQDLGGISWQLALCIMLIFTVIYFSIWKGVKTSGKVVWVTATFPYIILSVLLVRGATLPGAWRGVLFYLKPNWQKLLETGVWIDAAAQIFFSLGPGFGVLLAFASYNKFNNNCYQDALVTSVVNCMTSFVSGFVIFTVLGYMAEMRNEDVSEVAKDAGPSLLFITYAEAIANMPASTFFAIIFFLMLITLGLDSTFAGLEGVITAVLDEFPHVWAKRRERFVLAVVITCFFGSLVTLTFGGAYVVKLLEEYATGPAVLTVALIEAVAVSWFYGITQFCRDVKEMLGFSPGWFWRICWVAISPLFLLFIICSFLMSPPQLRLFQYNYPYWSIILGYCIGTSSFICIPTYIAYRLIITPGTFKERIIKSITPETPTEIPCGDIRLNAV
Sequence of Peroxisome proliferator-activated receptor gamma (Homo sapiens) (P37231 whole entry, looked up): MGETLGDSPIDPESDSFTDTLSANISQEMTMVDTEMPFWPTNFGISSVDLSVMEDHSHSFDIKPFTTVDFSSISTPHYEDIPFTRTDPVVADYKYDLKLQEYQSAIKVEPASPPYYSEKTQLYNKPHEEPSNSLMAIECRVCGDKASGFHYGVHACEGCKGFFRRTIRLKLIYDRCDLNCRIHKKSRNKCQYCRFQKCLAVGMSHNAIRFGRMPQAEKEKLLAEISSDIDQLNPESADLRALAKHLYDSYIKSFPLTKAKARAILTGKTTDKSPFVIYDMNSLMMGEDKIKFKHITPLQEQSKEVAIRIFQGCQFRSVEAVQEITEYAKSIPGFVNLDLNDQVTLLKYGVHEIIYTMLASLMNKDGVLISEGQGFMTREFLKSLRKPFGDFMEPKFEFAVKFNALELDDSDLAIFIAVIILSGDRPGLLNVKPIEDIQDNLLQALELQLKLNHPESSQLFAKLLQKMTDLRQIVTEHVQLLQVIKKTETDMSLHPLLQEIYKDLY
Sequence of Nuclear receptor subfamily 1 group I member 2 (Homo sapiens) (O75469 whole entry, looked up): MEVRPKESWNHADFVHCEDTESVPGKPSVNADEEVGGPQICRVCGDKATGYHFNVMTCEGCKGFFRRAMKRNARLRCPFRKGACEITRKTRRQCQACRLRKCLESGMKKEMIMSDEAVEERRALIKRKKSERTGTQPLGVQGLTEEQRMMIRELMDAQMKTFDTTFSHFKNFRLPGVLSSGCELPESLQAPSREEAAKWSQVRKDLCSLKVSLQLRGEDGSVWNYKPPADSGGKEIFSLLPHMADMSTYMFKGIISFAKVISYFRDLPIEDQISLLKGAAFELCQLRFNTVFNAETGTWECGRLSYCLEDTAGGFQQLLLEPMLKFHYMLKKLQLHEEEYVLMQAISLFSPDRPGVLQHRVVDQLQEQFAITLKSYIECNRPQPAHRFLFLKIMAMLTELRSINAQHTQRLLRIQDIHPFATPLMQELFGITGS
Sequence of human Thyroid Receptor Alpha (TRa), THRA (gene 7067) (P10827 whole entry, looked up): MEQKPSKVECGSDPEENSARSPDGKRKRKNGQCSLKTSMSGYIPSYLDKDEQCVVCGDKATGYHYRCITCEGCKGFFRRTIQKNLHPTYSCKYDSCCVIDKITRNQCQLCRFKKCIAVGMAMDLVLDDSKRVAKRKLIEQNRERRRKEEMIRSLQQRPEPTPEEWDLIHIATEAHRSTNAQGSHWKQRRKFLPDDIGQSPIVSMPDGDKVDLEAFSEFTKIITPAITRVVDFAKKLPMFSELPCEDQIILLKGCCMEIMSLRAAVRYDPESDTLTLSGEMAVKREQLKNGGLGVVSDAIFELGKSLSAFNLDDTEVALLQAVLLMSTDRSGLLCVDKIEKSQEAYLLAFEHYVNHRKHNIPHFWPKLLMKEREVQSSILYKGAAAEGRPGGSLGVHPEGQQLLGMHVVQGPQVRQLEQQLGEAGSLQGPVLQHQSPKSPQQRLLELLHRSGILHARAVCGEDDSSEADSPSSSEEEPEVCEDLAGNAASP
Sequence of Glucocorticoid receptor (Homo sapiens) (P04150 whole entry, looked up): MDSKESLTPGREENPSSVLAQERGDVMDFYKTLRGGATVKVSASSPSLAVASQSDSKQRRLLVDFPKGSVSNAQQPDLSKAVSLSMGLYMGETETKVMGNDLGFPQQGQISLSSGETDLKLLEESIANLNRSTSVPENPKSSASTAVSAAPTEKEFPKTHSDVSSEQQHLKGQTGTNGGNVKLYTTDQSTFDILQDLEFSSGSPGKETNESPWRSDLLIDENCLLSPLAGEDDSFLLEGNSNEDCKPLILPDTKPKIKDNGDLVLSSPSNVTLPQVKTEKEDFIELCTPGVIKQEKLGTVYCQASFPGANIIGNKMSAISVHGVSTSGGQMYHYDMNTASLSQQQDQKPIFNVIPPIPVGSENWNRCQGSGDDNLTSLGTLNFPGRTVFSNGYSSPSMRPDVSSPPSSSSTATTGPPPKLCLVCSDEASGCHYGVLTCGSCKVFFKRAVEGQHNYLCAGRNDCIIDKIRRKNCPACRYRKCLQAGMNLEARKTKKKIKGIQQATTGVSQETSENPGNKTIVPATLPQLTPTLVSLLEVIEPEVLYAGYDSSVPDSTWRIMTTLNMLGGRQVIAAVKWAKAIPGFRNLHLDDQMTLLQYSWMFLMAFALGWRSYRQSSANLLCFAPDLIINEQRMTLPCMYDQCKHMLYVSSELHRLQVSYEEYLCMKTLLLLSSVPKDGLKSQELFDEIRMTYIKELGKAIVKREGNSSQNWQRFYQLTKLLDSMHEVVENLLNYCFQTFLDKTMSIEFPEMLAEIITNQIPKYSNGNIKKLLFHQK

Structure (SMILES): Cc1ccc(-c2c(Cl)nc(C#N)n2S(=O)(=O)N(C)C)cc1
- outcome [1]: inactive
- outcome [2]: inactive

Structure (SMILES): CC1COC(Cn2cncn2)(c2ccc(Oc3ccc(Cl)cc3)cc2Cl)O1 (centres undefined)
- AC50 [1]: 1.89 µM (active)
- AC50 [3]: 12.3 µM (active)
- AC50 [4]: 2.93 µM (active)

Structure (SMILES): CCc1nn(C)c(C(=O)NCc2ccc(C(C)(C)C)cc2)c1Cl
- AC50 [4]: 6.22 µM (active)

Structure (SMILES): CCOC(=O)CC(SP(=S)(OC)OC)C(=O)OCC (centres undefined)
- outcome [1]: inactive
- outcome [5]: inactive
- outcome [2]: inactive

Structure (SMILES): COP(N)(=O)SC (centres undefined)
- outcome [1]: inactive
- outcome [2]: inactive

Structure (SMILES): COc1nc(C)nc(NC(=O)NS(=O)(=O)c2ccccc2CCC(F)(F)F)n1
- AC50 [6]: 0.0855 µM (active)
- outcome [6]: inactive
- outcome [2]: inactive
- outcome [7]: inactive

Structure (SMILES): Oc1ccccc1-c1ccccc1
- outcome [8]: inactive
- AC50 [9]: 15.7 µM (active)
- outcome [2]: inactive
- outcome [10]: inactive

Structure (SMILES): CCCCNC(=O)n1c(NC(=O)OC)nc2ccccc21
- outcome [10]: inactive

Structure (SMILES): CCOc1cc(Oc2ccc(C(F)(F)F)cc2Cl)ccc1[N+](=O)[O-]
- AC50 [4]: 6.37 µM (active)

Structure (SMILES): O=C(Nc1ccccc1)Nc1ccnc(Cl)c1
- outcome [7]: inactive

Structure (SMILES): COc1cnc(OC)n2nc(NS(=O)(=O)c3c(OCC(F)F)cccc3C(F)(F)F)nc12
- outcome [2]: inactive

Structure (SMILES): N#Cc1nn(-c2c(Cl)cc(C(F)(F)F)cc2Cl)c(N)c1S(=O)C(F)(F)F (centres undefined)
- outcome [2]: inactive

Structure (SMILES): CCCN(CCC)c1c([N+](=O)[O-])cc(S(N)(=O)=O)cc1[N+](=O)[O-]
- outcome [8]: inactive
- outcome [1]: inactive
- AC50 [9]: 6.68 µM (active)
- AC50 [2]: 0.0071 µM (active)
- outcome [2]: inactive

Structure (SMILES): CO/C=C(/C(=O)OC)c1ccccc1Oc1cc(Oc2ccccc2C#N)ncn1
- outcome [8]: inactive
- outcome [1]: inactive
- outcome [9]: inactive
- outcome [5]: inactive
- outcome [6]: inactive
- outcome [2]: inactive
- outcome [4]: inactive

Structure (SMILES): N#CC(CCc1ccc(Cl)cc1)(Cn1cncn1)c1ccccc1 (centres undefined)
- outcome [5]: inactive
- outcome [6]: inactive
- AC50 [4]: 7.06 µM (active)

Structure (SMILES): C#CCOS(=O)OC1CCCCC1Oc1ccc(C(C)(C)C)cc1 (centres undefined)
- outcome [8]: inactive
- AC50 [1]: 16.5 µM (active)
- AC50 [3]: 15.6 µM (active)
- outcome [2]: inactive
- AC50 [4]: 9.17 µM (active)

Structure (SMILES): CNC(=S)S
- outcome [1]: inactive
- outcome [9]: inactive

Structure (SMILES): COC(=O)N(OC)c1ccccc1COc1ccn(-c2ccc(Cl)cc2)n1
- AC50 [1]: 2.01 µM (active)

Structure (SMILES): Cc1cc(Cl)ccc1OCC(=O)O
- outcome [2]: inactive
- outcome [7]: inactive

Structure (SMILES): CNC(=O)ON=CC(C)(C)SC
- outcome [1]: inactive

Structure (SMILES): C=CCC1=C(C)C(OC(=O)C2C(C=C(C)C)C2(C)C)CC1=O (centres undefined)
- outcome [1]: inactive
- AC50 [3]: 26.2 µM (active)
- outcome [3]: inactive
- AC50 [2]: 39.1 µM (active)
- outcome [2]: inactive
- AC50 [4]: 7.76 µM (active) and 487 nM (active) and 23.7 µM (active)
- outcome [4]: inactive

Structure (SMILES): CCNc1nc(Cl)nc(NC(C)C)n1
- outcome [8]: inactive
- outcome [1]: inactive
- outcome [2]: inactive

Structure (SMILES): Cc1c(F)c(F)c(COC(=O)C2C(/C=C(\Cl)C(F)(F)F)C2(C)C)c(F)c1F (centres undefined)
- AC50 [4]: 8.33 µM (active)

Structure (SMILES): O=C(O)COc1nc(Cl)c(Cl)cc1Cl
- outcome [2]: inactive

Structure (SMILES): COc1ccc(C(c2ccc(OC)cc2)C(Cl)(Cl)Cl)cc1
- outcome [8]: inactive
- outcome [1]: inactive
- outcome [9]: inactive
- AC50 [3]: 14 µM (active)
- outcome [2]: inactive
- outcome [4]: inactive

Structure (SMILES): CCNc1nc(Cl)nc(NCC)n1
- outcome [1]: inactive
- outcome [2]: inactive

Structure (SMILES): CCCCNC(=O)OCC#CI
- outcome [8]: inactive
- outcome [2]: inactive

Structure (SMILES): CC1=C(C(=O)Nc2ccccc2)SCCO1
- AC50 [3]: 13.9 µM (active)
- AC50 [10]: 8.37 µM (active)
- AC50 [4]: 9.69 µM (active)

Structure (SMILES): COc1nc(NC(C)C)nc(NC(C)C)n1
- outcome [7]: inactive

Structure (SMILES): C=CC1(C)OC(=O)N(c2cc(Cl)cc(Cl)c2)C1=O (centres undefined)
- AC50 [1]: 6.97 µM (active)
- outcome [1]: inactive
- outcome [2]: inactive

Structure (SMILES): COC(=O)C(C)Oc1ccc(Oc2ccc(Cl)cc2Cl)cc1 (centres undefined)
- outcome [3]: inactive
- AC50 [4]: 14.2 µM (active)
- outcome [4]: inactive

Structure (SMILES): CCCCC(CC)COC(=O)c1ccccc1C(=O)OCC(CC)CCCC (centres undefined)
- outcome [8]: inactive
- AC50 [1]: 8.8 µM (active)
- outcome [2]: inactive

Structure (SMILES): OC(c1ccc(Cl)cc1)(c1cncnc1)c1ccccc1Cl (centres undefined)
- AC50 [1]: 8.34 µM (active)
- AC50 [4]: 0.944 µM (active)

Structure (SMILES): CCCC1COC(Cn2cncn2)(c2ccc(Cl)cc2Cl)O1 (centres undefined)
- AC50 [1]: 10.5 µM (active)
- outcome [9]: inactive
- outcome [5]: inactive
- outcome [2]: inactive

Structure (SMILES): CCCCOC(=O)c1ccccc1C(=O)OCCCC
- AC50 [8]: 0.111 µM (active)
- outcome [1]: inactive
- outcome [9]: inactive
- AC50 [3]: 19.5 µM (active)
- outcome [3]: inactive
- outcome [2]: inactive
- outcome [4]: inactive

Structure (SMILES): COC(=O)c1ccccc1C(=O)OC
- outcome [1]: inactive
- outcome [2]: inactive

Structure (SMILES): C=CCC1=C(C)[C@@H](OC(=O)[C@@H]2[C@@H](C=C(C)C)C2(C)C)CC1=O
- outcome [9]: inactive
- AC50 [3]: 20.3 µM (active)
- AC50 [4]: 18.6 µM (active)

Structure (SMILES): Fc1ccc(Oc2ccnc3cc(Cl)cc(Cl)c23)cc1
- AC50 [3]: 13.8 µM (active)
- AC50 [4]: 9.77 µM (active)

Structure (SMILES): CON(C)C(=O)Nc1ccc(Cl)c(Cl)c1
- AC50 [1]: 8.61 µM (active)
- outcome [9]: inactive
- outcome [2]: inactive
- AC50 [4]: 13.4 µM (active)
